In PubChem BioAssay (NCATS):
Results filed as inconclusive are left out. The source made the active and inactive calls. Unless noted, the call rests on the fitted dose curve; in most records, active means well fitted curve in the direction sought with a large enough effect; inconclusive means small, poorly fitted or top-dose-only effect, or another doubt; inactive means no such curve, though single readings can be large; an effect the other way counts as inactive or inconclusive.

Experiments:
[1] = target: Glucocorticoid receptor (Homo sapiens) (UniProt P04150); experiment: qHTS assay for small molecule agonists of glucocorticoid receptor signaling (AID 588532; active means well fitted curve in the direction sought with a large enough effect in the signal ratio, with a control signal flat; the % refers to the signal ratio;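 further: 100% = dexamethasone at 0.1 µM and 0% = DMSO only wells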); conditions: HeLa MMTV-bla, beta-lactamase ratio, agonist, 18 h; stronger effect = higher value; percent of dexamethasone control, DMSO zero
Sequence of Glucocorticoid receptor (Homo sapiens) (P04150 whole entry, looked up): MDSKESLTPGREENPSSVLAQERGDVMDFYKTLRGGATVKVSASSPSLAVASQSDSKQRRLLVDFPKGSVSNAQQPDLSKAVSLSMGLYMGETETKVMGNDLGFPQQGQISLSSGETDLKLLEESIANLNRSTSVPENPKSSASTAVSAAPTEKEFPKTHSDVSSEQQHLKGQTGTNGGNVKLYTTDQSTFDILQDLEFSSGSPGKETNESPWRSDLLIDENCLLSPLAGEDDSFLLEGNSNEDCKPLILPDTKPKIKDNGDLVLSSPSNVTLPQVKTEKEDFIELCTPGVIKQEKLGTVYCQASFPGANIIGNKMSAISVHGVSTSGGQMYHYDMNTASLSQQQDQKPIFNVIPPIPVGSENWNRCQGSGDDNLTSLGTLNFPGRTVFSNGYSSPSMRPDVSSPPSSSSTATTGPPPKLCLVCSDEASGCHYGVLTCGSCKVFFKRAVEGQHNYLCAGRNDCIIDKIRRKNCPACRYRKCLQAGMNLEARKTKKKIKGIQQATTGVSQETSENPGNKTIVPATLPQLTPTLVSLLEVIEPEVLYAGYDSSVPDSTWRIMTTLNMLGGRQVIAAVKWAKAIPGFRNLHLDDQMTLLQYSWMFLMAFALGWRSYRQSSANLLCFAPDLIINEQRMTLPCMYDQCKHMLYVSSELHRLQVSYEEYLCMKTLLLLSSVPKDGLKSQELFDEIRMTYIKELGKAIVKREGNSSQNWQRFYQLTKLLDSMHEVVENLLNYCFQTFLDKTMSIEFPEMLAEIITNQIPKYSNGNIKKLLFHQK
Summary of the method: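 Quantitative HTS using CellSensor MMTV-bla HeLa cells in charcoal/dextran-treated serum; compounds tested up to 92 uM. After 18 h at 37 C, CCF4 dye reported reporter induction.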

[2] = target: Glucocorticoid receptor (Homo sapiens) (UniProt P04150); experiment: qHTS assay for small molecule antagonists of glucocorticoid receptor signaling (AID 588533; active means well fitted inhibition curve with a large enough effect in the signal ratio, with a control signal flat, not every such curve was filed as active; the % refers to the signal ratio;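 further: cells stimulated with 2 nM dexamethasone as agonist; on the % scale 0 is the no-effect control and ±100 the full control effect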); conditions: HeLa MMTV-bla, GRE beta-lactamase ratio, antagonist mode, 18 h; series mostly up to 76.8 µM
Summary of the method: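 Antagonist-mode qHTS: compound titrations added to GRE-bla HeLa cells, then dexamethasone 2 nM final; 18 h, 37 C. CCF4 FRET fluorescence normalized to dexamethasone and DMSO; IC50 from Hill fit.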

[3] = qHTS assay for small molecule antagonists of peroxisome proliferator-activated receptor delta signaling (AID 588535; active means well fitted inhibition curve with a large enough effect in the signal ratio, with a control signal flat, not every such curve was filed as active; the % refers to the signal ratio;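 on max response: cells co-treated with a PPAR-delta agonist as stimulator during compound exposure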); conditions: HEK293T PPARd-UAS-bla, beta-lactamase FRET ratio, 18 h; 460 nm channel
Summary of the method: (§1)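 HEK293T PPAR-delta-UAS-bla cells, 4000/well, 2% charcoal/dextran FBS; 5 h 37 C; cpd titration; 18 h 37 C; CCF4 2 h RT; FI 460/530 nm; Hill fit → IC50, efficacy.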

[4] = target: Peroxisome proliferator-activated receptor delta (Homo sapiens) (UniProt Q03181); experiment: as above; conditions: HEK293T PPARd-UAS-bla, beta-lactamase FRET ratio, 18 h; series mostly up to 76.7 µM
Sequence of Peroxisome proliferator-activated receptor delta (Homo sapiens) (Q03181 whole entry, looked up): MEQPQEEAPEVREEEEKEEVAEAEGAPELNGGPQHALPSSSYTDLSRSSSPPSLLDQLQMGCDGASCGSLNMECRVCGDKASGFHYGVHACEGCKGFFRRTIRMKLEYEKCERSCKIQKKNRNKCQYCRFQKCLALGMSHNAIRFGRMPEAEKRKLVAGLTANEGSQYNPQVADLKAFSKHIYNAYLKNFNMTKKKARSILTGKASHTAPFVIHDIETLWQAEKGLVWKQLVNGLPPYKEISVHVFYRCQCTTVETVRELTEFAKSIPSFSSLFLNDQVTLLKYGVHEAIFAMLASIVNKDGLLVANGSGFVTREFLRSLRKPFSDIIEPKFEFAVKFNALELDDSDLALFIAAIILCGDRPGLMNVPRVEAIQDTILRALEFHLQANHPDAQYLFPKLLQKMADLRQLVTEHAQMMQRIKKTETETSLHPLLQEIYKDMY
Summary of the method: as §1

[5] = target: Peroxisome proliferator-activated receptor gamma (Homo sapiens) (UniProt P37231); experiment: qHTS assay for small molecule agonists of peroxisome proliferator-activated receptor gamma signaling (AID 588536; active means well fitted curve in the direction sought with a large enough effect in the signal ratio, with a control signal flat, not every such curve was filed as active; the % refers to the signal ratio;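 further: 0% = DMSO basal wells and 100% = rosiglitazone at 2 µM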); conditions: HEK293 PPARg-UAS-bla, beta-lactamase ratio, 16 h, percent of rosiglitazone response, DMSO as zero; series mostly up to 76.7 µM
Sequence of Peroxisome proliferator-activated receptor gamma (Homo sapiens) (P37231 whole entry, looked up): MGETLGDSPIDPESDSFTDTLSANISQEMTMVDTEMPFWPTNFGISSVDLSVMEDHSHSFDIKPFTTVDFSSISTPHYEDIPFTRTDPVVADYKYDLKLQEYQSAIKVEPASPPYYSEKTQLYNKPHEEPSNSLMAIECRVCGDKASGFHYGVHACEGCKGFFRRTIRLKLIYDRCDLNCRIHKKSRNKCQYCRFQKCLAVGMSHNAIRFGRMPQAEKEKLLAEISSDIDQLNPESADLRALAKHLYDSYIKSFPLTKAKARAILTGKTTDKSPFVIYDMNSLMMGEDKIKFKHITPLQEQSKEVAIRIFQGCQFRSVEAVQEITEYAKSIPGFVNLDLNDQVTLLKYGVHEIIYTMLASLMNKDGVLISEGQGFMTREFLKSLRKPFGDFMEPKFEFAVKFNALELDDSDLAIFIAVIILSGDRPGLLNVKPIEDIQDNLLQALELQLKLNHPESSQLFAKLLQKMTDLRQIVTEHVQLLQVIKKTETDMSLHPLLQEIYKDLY
Summary of the method: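 Test agents, titrated, stimulated HEK293 UAS-bla cells overnight (16 h, 37 C). Substrate CCF4 was then added for two hours at room temperature before fluorescence reading.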

[6] = target: Vitamin D3 receptor (Homo sapiens) (UniProt P11473); experiment: qHTS assay for small molecule agonists of vitamin D receptor signaling (AID 588543; calls by dose curve;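 further: 0% = DMSO basal and 100% = reference agonist control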); conditions: HEK293T VDR-UAS-bla, beta-lactamase ratio, 16 h; series mostly up to 76.8 µM
Sequence of Vitamin D3 receptor (Homo sapiens) (P11473 whole entry, looked up): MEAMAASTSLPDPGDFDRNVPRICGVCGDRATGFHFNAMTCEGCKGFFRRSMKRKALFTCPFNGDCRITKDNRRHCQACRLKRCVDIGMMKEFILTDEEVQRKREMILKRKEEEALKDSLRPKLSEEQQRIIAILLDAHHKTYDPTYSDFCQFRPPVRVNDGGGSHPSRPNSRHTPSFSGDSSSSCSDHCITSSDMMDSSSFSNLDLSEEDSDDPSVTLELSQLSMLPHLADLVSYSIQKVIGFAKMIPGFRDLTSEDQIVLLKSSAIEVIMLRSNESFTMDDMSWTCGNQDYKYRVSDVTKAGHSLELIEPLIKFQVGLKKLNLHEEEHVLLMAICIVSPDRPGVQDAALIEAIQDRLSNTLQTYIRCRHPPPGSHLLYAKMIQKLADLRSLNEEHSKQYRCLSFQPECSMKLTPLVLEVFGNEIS
Summary of the method: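 Measured: β-lactamase reporter activity (CCF4, 405 nm excitation, 460/530 nm emission) in HEK293T VDR-UAS-bla cells after 16 h compound exposure at 37 °C. Normalization against 50 nM 1α,25-dihydroxyvitamin D3 and DMSO; Hill-fit EC50.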

[7] = target: Thyroid hormone receptor beta (Homo sapiens) (UniProt P10828); experiment: qHTS assay for small molecule agonists of thyroid hormone receptor beta signaling (AID 588545; calls by dose curve;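 further: 0% = DMSO only and 100% = 10 nM T3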); conditions: TR-UAS-bla GripTite HEK 293, beta-lactamase ratio, agonist mode, 18 h; series mostly up to 76.7 µM
Sequence of Thyroid hormone receptor beta (Homo sapiens) (P10828 whole entry, looked up): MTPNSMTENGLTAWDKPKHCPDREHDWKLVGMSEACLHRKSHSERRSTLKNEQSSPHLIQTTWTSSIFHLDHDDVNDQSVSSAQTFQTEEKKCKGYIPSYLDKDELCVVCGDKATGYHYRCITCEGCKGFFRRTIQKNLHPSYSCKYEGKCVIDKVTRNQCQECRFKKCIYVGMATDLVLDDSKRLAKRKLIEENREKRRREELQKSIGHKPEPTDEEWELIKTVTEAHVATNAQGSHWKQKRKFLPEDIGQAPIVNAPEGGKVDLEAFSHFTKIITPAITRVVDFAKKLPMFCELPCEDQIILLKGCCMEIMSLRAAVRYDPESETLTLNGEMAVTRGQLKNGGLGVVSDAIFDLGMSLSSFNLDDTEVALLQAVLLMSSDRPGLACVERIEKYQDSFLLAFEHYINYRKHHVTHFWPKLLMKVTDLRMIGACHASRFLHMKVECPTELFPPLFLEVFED
Summary of the method: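 Beta-lactamase reporter activity under TR response element control is measured in HEK 293 cells after 18 hrs compound exposure. Signal is ratiometric CCF4 fluorescence, 460/530 nm.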

[8] = qHTS assay for small molecule antagonists of retinoid X receptor alpha signaling (AID 588546; active means well fitted inhibition curve with a large enough effect in the signal ratio, with a control signal flat, not every such curve was filed as active; the % refers to the signal ratio;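 further: cells stimulated with 9-cis-retinoic acid as agonist; on the % scale 0 is the no-effect control and ±100 the full control effect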); conditions: HEK293T RXRa-UAS-bla, beta-lactamase ratio, antagonist mode; measured here: W530 green channel, cytotoxicity proxy
Summary of the method: (§2)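 Beta-lactamase reporter inhibition, read as CCF4 fluorescence ratio (ex 405, em 460/530 nm) after 2 h at RT. HEK293T UAS-bla cells, 2500/well, were stimulated with 9-cis-RA at 500 or 100 nM final alongside test compound for 18 h at 37 C.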

[9] = target: Retinoic acid receptor RXR-alpha (Homo sapiens) (UniProt P19793); experiment: as above; conditions: HEK293T RXRa-UAS-bla, beta-lactamase ratio, antagonist mode
Sequence of Retinoic acid receptor RXR-alpha (Homo sapiens) (P19793 whole entry, looked up): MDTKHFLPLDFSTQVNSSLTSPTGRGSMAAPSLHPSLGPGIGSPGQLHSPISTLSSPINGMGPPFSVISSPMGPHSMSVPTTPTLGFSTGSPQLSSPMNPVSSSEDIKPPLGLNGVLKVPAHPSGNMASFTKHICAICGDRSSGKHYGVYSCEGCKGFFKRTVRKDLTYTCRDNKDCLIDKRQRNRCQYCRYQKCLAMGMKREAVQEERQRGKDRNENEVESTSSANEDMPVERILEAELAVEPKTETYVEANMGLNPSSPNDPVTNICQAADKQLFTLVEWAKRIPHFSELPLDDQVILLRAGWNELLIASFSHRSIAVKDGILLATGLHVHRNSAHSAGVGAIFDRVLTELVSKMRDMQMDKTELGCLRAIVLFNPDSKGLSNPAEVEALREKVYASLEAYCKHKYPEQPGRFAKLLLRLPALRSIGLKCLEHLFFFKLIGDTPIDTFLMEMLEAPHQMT
Summary of the method: as §2

[10] = qHTS assay for small molecule activators of the p53 signaling pathway (AID 651743; active means well fitted activation curve with a large enough effect in the signal ratio, not every such curve was filed as active; the % refers to the signal ratio; further: % of control where 0% means no effect); conditions: HCT-116 p53RE-bla, beta-lactamase FRET ratio, 16 h; activation: stronger effect = higher value
Summary of the method: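 Read-out is fluorescence intensity from the LiveBLAzer B/G FRET substrate, added for 2 hours at room temperature after HCT-116 p53RE-bla cells had been incubated with compounds for 16 hours at 37 C.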

[11] = qHTS assay for environmental chemicals that activate the Aryl hydrocarbon Receptor (AhR) signaling pathway (AID 651777); conditions: 1A2-DRE human hepatoma cells, luciferase, 24 h; activation: stronger effect = higher value; further: % of control where 0% means no effect; nearly all actives have a fitted effect of over 15% in size
Summary of the method: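 Human hepatoma 1A2-DRE cells, stably carrying a dioxin response element and CYP1A2 promoter driving luciferase, were exposed to compounds for 24 hr at 37 C and 5% CO2. Luciferase signal was then read after 30 min One-Glo at room temperature.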

[12] = target: Peroxisome proliferator-activated receptor alpha (Homo sapiens) (UniProt Q07869); experiment: qHTS assay for small molecule agonists of the peroxisome proliferator-activated receptor alpha (PPARalpha) signaling pathway (AID 651778); conditions: PathHunter PPARalpha complementation, chemiluminescence, 6 h; max response: stronger effect = higher value; further: % of control where 0% means no effect
Sequence of Peroxisome proliferator-activated receptor alpha (Homo sapiens) (Q07869 whole entry, looked up): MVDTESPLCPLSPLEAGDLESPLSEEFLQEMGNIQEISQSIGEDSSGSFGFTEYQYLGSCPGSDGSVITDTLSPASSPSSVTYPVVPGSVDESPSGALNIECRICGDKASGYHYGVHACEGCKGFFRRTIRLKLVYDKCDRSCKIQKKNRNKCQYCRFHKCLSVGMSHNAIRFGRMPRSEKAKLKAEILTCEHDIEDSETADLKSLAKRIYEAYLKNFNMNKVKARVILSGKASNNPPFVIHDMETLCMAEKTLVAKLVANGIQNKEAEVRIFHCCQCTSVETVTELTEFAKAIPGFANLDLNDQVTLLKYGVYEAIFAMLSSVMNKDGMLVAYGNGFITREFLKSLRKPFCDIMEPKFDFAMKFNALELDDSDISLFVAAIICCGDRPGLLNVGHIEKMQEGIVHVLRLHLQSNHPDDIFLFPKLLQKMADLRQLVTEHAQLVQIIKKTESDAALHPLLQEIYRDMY
Summary of the method: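 Chemiluminescence from complemented enzyme reported PPARalpha activation in cells after 6 hr of compound treatment at 37 C. The detection reagent was incubated for 60 min at room temperature, and compounds were scored as agonists.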

[13] = qHTS assay for small molecule agonists of the antioxidant response element (ARE) signaling pathway measured by Nrf2-dependant transcriptional activity (AID 720636; active means well fitted curve in the direction sought with a large enough effect in the repeat runs; an effect the other way counts as inactive or inconclusive; further: % of control where 0% means no effect); conditions: ARE-luc HepG2, Nrf2 luciferase reporter, 16 h; series mostly up to 92.4 µM
Summary of the method: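 ARE-luc HepG2 cells carrying an Nrf2-responsive luciferase reporter were plated in medium with 1% dialyzed FBS, left 6 hr at 37 C to attach, then exposed to compound for 16 hr. Luciferase luminescence was read after ONE-Glo addition.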

[14] = qHTS assay for small molecule agonists of the antioxidant response element (ARE) signaling pathway measured by Nrf2-dependant transcriptional activity - cell viability counter screen (AID 720653; active means well fitted curve in the direction sought with a large enough effect in the repeat runs; an effect the other way counts as inactive or inconclusive; further: on the % scale 0 is the no-effect control and ±100 the full control effect); conditions: ARE-bla HepG2 viability, CellTiter-Glo ATP luminescence, 16 h; max response: stronger effect = lower value
Summary of the method: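 Cytotoxicity counter screen: intracellular ATP quantified by CellTiter-Glo luminescence in the same ARE-bla HepG2 plates, after 16 h compound exposure and a 2 h beta-lactamase substrate step.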

[15] = qHTS assay for cell viability of HEK293 cells (AID 743288); conditions: ATP luminescence (CellTiter-Glo), 18 h; max response: stronger effect = lower value; further: on the % scale 0 is the no-effect control and ±100 the full control effect; nearly all actives have a fitted effect of over 50% in size
Summary of the method: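 Luminescent ATP quantitation served as the viability read-out. Cells (parental HEK293, 2,000/well) received compounds after at least 5 h at 37 C and were exposed for 18 h before a 30 min room-temperature reagent step.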

[16] = target: Nuclear receptor subfamily 1 group I member 2 (Rattus norvegicus) (UniProt Q9R1A7); experiment: qHTS assay for small molecule activators of the rat pregnane X receptor (rPXR) signaling pathway (AID 651751; call rule not given here; further: 0% is about no effect); conditions: rPXR reporter cells, luciferase (One-Glo), 24 h
Sequence of Nuclear receptor subfamily 1 group I member 2 (Rattus norvegicus) (Q9R1A7 whole entry, looked up): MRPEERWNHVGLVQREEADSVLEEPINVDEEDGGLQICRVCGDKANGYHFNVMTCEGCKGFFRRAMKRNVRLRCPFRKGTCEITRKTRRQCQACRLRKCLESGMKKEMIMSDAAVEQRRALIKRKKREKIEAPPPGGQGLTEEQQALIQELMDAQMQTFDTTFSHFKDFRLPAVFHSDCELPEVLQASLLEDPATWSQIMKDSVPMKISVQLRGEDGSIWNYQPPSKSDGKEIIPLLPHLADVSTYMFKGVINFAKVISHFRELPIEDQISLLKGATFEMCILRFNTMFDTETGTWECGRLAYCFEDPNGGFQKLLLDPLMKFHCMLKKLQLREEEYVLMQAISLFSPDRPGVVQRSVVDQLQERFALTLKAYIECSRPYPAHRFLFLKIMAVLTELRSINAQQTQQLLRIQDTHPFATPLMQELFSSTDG

[17] = qHTS assay for small molecule agonists of retinoid X receptor alpha signaling (AID 588544; calls by dose curve;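 on activation: 0% = DMSO basal wells and 100% = reference agonist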); conditions: HEK293T RXRa-UAS-bla, beta-lactamase reporter, 18 h; 530 nm emission
[18] = target: Retinoic acid receptor RXR-alpha (Homo sapiens) (UniProt P19793); experiment: as above; conditions: HEK293T RXRa-UAS-bla, beta-lactamase reporter, 18 h; series mostly up to 76.7 µM
[19] = qHTS assay for cell viability of the p53RE-bla HCT-116 cell line (AID 743292); conditions: p53RE-bla HCT-116 viability, ATP luminescence, 16 h; series mostly up to 95 µM; further: on the % scale 0 is the no-effect control and ±100 the full control effect; nearly all actives have a fitted effect of over 55% in size
Summary of the method: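 CellSensor p53RE-bla HCT-116 cells, 4,000/well, preincubated 5 h at 37 C, then exposed to compounds in DMSO for 16 h at 37 C. Viability read as CellTiter-Glo luminescence (intracellular ATP) after 30 min at room temperature.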

[20] = qHTS assay for small molecule activators of the human pregnane X receptor (PXR) signaling pathway (AID 720659; call rule not given here; further: 0% is about no effect); conditions: DPX-2 HepG2 CYP3A4-luciferase, 24 h; series mostly up to 92.3 µM

Compound	activation [1]	Potency [2]	max response [3]	Potency [4]	outcome [5]	outcome [6]	Potency [7]	max response [8]	max response [9]	activation [10]	activation [11]	max response [12]	Potency [13]	max response [14]	max response [15]	max response [16]	max response [17]	Potency [18]	Potency [19]	outcome [20]
CCOc1ccc(NC(=O)OC(C)C)cc1OCC	-6.81% (inactive)	inactive	-29.8%	inactive	inactive	inactive	inactive	-3.73%	-21.6% (inactive)	-0.775% (inactive)	2.6% (inactive)	2.76% (inactive)	inactive	-3.59% (inactive)	-5.68% (inactive)	10.3% (inactive)				
NC(=O)Cc1cccc2ccccc12	-1.98% (inactive)	inactive	36.8%	inactive	inactive			0.786%	-14.7% (inactive)	1.36% (inactive)	4.55% (inactive)	-0.179% (inactive)	inactive	-4.7% (inactive)	-7.9% (inactive)	-0.261% (inactive)	-2.89%	inactive	inactive	inactive
COc1cc(Cl)c(OC)cc1N	-0.0557% (inactive)	inactive	-0.344%	inactive	inactive	inactive		1.78%	-0.61% (inactive)			-0.316% (inactive)	inactive	1.98% (inactive)	-8.15% (inactive)	6.4% (inactive)	-3.24%	inactive	inactive	
CCOCCOCCOCC	-5.25% (inactive)	inactive	12.8%	inactive	inactive	inactive	inactive	-7.04%	-12.1% (inactive)	-1.74% (inactive)	0.117% (inactive)	-2.34% (inactive)	inactive		-13.3% (inactive)	1.72% (inactive)	-3.22%	inactive	inactive	inactive
COCCOCCOCCO	2.13% (inactive)	inactive	7.14%	inactive		inactive		-2.04%	3.15% (inactive)	13.1% (inactive)	-0.0316% (inactive)	0.508% (inactive)	inactive	-1.82% (inactive)	-7% (inactive)	1.8% (inactive)	-11.8%	inactive		inactive
CC(C)CC(C)(O)C#CC(C)(O)CC(C)C (stereo unspecified)	4.46% (inactive)	inactive			inactive	inactive	inactive	-0.0198%	-21.9% (inactive)	1.9% (inactive)	0.133% (inactive)	-1.54% (inactive)	inactive	-3.69% (inactive)	-6.63% (inactive)		10.7%	inactive	inactive	
CCCCCCCCCCCCCCC	-6.59% (inactive)	inactive	-0.185%	inactive		inactive	inactive	-8.06%	-6.6% (inactive)			-1.61% (inactive)	inactive	10.3% (inactive)	-6.32% (inactive)	-4.43% (inactive)			inactive	inactive
C1CCC2(CCCCO2)OC1	-8.41% (inactive)	inactive	51.5%	inactive	inactive	inactive	inactive	-9.54%	-3.1% (inactive)		0.829% (inactive)	0.092% (inactive)	inactive	2.39% (inactive)	3.07% (inactive)	-2.06% (inactive)	-20.2%	inactive	inactive	inactive
C=C(C)C(=O)OCCOCCOCCOC(=O)C(=C)C	9.85% (inactive)	inactive			inactive	inactive	inactive	3.38%	4.6% (inactive)	-4.46% (inactive)	-1.22% (inactive)	-0.929% (inactive)	inactive	-16.9% (inactive)	-8.3% (inactive)	-0.564% (inactive)	1.13%	inactive	inactive	inactive
CCOC(=O)C(C)Oc1ccc(Oc2nc3ccc(Cl)cc3o2)cc1 (stereo unspecified)	19.6% (inactive)	inactive	-2.48%	inactive		inactive				-9.4% (inactive)	0.871% (inactive)	26% (inactive)		6.64% (inactive)	2.68% (inactive)	-9.57% (inactive)	11.3%	inactive		inactive
COCCOCCOCCOC	-5.4% (inactive)	inactive			inactive		inactive	0.474%	2.59% (inactive)	0.451% (inactive)	-0.0635% (inactive)	-0.298% (inactive)		1.56% (inactive)	-11.9% (inactive)	-0.732% (inactive)	-14.6%	inactive	inactive	inactive
CCCCC(CC)COC(C)=O (stereo unspecified)	-0.969% (inactive)	inactive	8.6%	inactive	inactive			-1.25%	-2.2% (inactive)		-1.93% (inactive)	-0.237% (inactive)	inactive	3.74% (inactive)	-7.43% (inactive)	-1.91% (inactive)	-20.2%	inactive	inactive	inactive
